Common to all, as to experiment: NCI-60 one-dose screen, 48 h (100 = growth as untreated, 0 = no growth, -100 = all killed)
What all share (conditions): 10 µM unless noted

The test system of test [1] is DU-145 prostate.
The test system of test [2] is K-562 leukemia.
Test [3] relates to MALME-3M melanoma.
The test system of test [4] is MDA-MB-231 breast.
The subject of test [5] is RXF 393 renal.
Test [6] concerns SF-268 CNS.
The subject of test [7] is SF-295 CNS.
The test system of test [8] is SF-539 CNS.
In test [9] the test system is UACC-257 melanoma.
The subject of test [10] is M14 melanoma.
In test [11] the test system is HCT-15 colon.
The subject of test [12] is HT29 colon.
For test [13], the system named is SNB-75 CNS.
In test [14] the test system is SNB-19 CNS.
Test [15] deals with U251 CNS.
For test [16], the system named is PC-3 prostate.
For test [17], the system named is SK-MEL-5 melanoma.
Test [18] relates to LOX IMVI melanoma.
Test [19] concerns SK-MEL-28 melanoma.
Test [20] concerns UACC-62 melanoma.

Structures are written as SMILES. About 83,000 compounds went through this panel and 20% of them were active in at least one assay; those are over-represented in the sample as a whole.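 A percent growth of 40 corresponds to 60% growth inhibition; 0 means no net growth; -100 means all cells died. Active threshold: below 10.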 A number with no mark means an inactive call. The source made the active and inactive calls.

For the compound `C/C(CC1(O)C(=O)Nc2ccccc21)=N\O` (stereo not given), the growth in [1] was 109%; in [2] it was 99.6%; in test [3] it was 96.2%; in test [4] it was 94.8%; in [5] it was 103%; in test [6] it was 98.3%. Also, the growth is 98.6% in test [7]; 94.7% in [8]; 105% in [9]; 97.9% in test [10]; 95.4% in test [11]; 104% in test [12]. Further, the growth in test [13] was 92.4%; in test [14] it was 103%; in [15], 98.8%; in [16], 88.6%; in test [17], 99.9%; in test [18], 90.4%. In addition, the growth in test [19] was 108%.
Turning to `CCOC(=O)c1ccc(NC2=C(Cl)C(=O)c3nc(C)ccc3C2=O)cc1`, the growth in test [1] is 91%; in test [2] it was 7.29% (active); in [3], 11.7%; in test [4], 77.4%; in test [5] it was 45.6%; in test [6], 70.8%. Besides, the growth in test [7] was 65%; in test [8] it was 54.3%; in test [9] it was 44.2%; in test [10], 52.4%; in test [11], -48.5% (active); in test [12], 71.5%. For the same compound, the growth in test [13] is 70.1%; in test [14], 68.1%; in test [15] it was 63.8%; in [16] it was 48%; in test [17], 63.6%; in [19], 55.2%.
As to `Cc1ccc2c(n1)C(=O)C(Cl)=C(Nc1ccccc1C(=O)OC(C)(C)C)C2=O`, the growth is -56.2% (active) in test [1]; -15.7% (active) in test [2]; -45.9% (active) in test [3]; 55.5% in test [4]; -81.7% (active) in test [5]; 79.6% in [6]. For the same compound, the growth in test [7] is 91.8%; in [8] it was 83.1%; in [9] it was -63.5% (active); in test [10], -10.6% (active); in [11], -66.2% (active); in [12] it was 26.2%. The growth was 98.6% in test [13]; 71.5% in test [15]; 67.1% in test [16]; 45.3% in [17]; 79% in test [20]; -72.5% (active) in test [18]. The growth in test [19] was 34.6%.
Turning to `CC(Nc1c(C#N)cnc2ccc(-c3cncc(O)c3)cc12)c1ccccc1` (stereo not given), the growth in test [1] was 3.93% (active); in test [2], 15.3%; in test [3] it was -34.1% (active); in test [4] it was 14.4%; in test [5] it was -24.6% (active); in test [6], 2.54% (active). In addition, the growth in test [7] is -13% (active); in test [8] it was 0.714% (active); in [9], 18.2%; in [10], 4.07% (active); in test [11], 4.88% (active); in test [12], 46.8%. Besides, the growth in test [13] is 10.5%; in test [15], 6.74% (active); in test [16], 9.41% (active); in [17], -89.4% (active); in test [20], -51.2% (active); in [18], 1.56% (active). Besides, the growth in [19] was 3.08% (active).
Regarding `CC(C)(C)OC(=O)Nc1ccc(-c2cccc(Oc3ccc4nnc(Cl)n4n3)c2)cc1`, the growth is 82.7% in [1]; 31.2% in test [2]; 106% in test [3]; 83.8% in test [4]; 89.8% in [5]; 104% in [6]. Also, the growth in test [7] is 84.1%; in test [8], 92.7%; in [9], 87.1%; in test [10], 65.9%; in test [11], 65%; in test [12], 84.7%. In addition, the growth in test [13] is 126%; in test [14] it was 94.9%; in test [15], 91.2%; in [16], 51.1%; in test [17], 19.5%; in [19], 96.9%.
As for `COc1cc(C(=O)c2cc(C(C)=O)c3cccc(C)n23)cc(OC)c1OC`, the growth is 68.3% in test [1]; 15.6% in test [2]; 46.2% in test [3]; 37.4% in test [4]; 46.6% in test [5]; 54% in test [6]. Further, the growth in [7] was 17.9%; in [8] it was 46.8%; in test [9] it was 56%; in test [10] it was 5.73% (active); in [11] it was 17.9%; in test [12], 8.74% (active). Besides, the growth in test [13] was 5.39% (active); in [15], 30.9%; in [16] it was 55.7%; in test [17] it was 33.3%; in test [20], 23.3%; in [18] it was 39.2%. In addition, in [19], the growth is 61.8%.
In the case of `O=C(CCCCCCNC(=O)C(O)(O)C(F)(F)F)Nc1nc2ccccc2s1`, the growth was 6.73% (active) in test [1]; 11.2% in test [2]; 14.4% in test [3]; 23.5% in [4]; -47.3% (active) in [5]; 8.81% (active) in [6]. The growth in [7] was -36.5% (active); in test [8], 10.5%; in test [9], 8.93% (active); in test [10], 14.5%; in [11], 6.75% (active); in test [12], 6.91% (active). Besides, the growth is 38.9% in [13]; -35.4% (active) in [15]; 34.6% in test [16]; -72.5% (active) in test [17]; -62.7% (active) in test [20]; -81.3% (active) in [18]. Moreover, the growth in test [19] was -4.84% (active).
On to `COC(=O)c1cccc(NC2=C(Cl)C(=O)c3nc(C)ccc3C2=O)c1`, for which the growth in [1] was 105%; in test [2] it was 6.34% (active); in test [3], 87.5%; in test [4] it was 62.6%; in test [5] it was 59.7%; in [6], 99.5%. Besides, the growth in test [7] is 107%; in test [8] it was 111%; in test [9] it was 62%; in test [10] it was 98.3%; in [11], 51.6%; in test [12], 110%. Also, the growth in [13] is 119%; in [15], 106%; in test [16] it was 85.4%; in test [17], 97.9%; in test [20], 95.4%; in test [18] it was 10.2%. Moreover, the growth in [19] was 93.6%.
